The numbers were not newly measured in PubChem BioAssay AID977611, which cites them from elsewhere.

The campaign covered roughly 3,900 compounds. About 3,900 (100%) were called active. Cut-off not given; nearly all actives show Kd up to about 4200 µM. The set was probably picked from earlier hits. Some of the results follow. Where a SMILES comes first, the peptide text is derived from it. Non-standard residues stand in square brackets, D forms with d. Square brackets hold non-standard residues; d marks the D form. Residues, ends and D or L forms follow the SMILES beside them. Peptide text beside a SMILES is read from it. [ ]: non-standard residue; d: D form. Orn(CH(NH2)2) = NC(N)NCCC[C@H](N)C(=O)O

The Kd is the equilibrium constant for the complex coming apart.

The data set is described as follows: PubChem AID 977611. Conditions: PDB protein-ligand complexes, literature Kd.

With `CC(C)C[C@H](NC(=O)[C@H](CC(C)C)NC(=O)[C@H](CC(N)=O)NC(=O)[C@@H](NC(=O)[C@H](C)NC(=O)[C@H](CCCCN)NC(=O)[C@H](CO)NC(=O)[C@H](CCCCN)NC(=O)[C@@H](NC(=O)[C@@H](N)CC(C)C)C(C)C)[C@@H](C)O)C(=O)N[C@H](C=O)Cc1ccc(O)cc1` (H-LVKSKATNLLY-aldehyde), the equilibrium dissociation constant (Kd) (protein: ATP-Dependent Clp Protease Adapter Protein ClpS, PDB entry 2w9r) is 4.8 µM (active).
`CC[C@H](C)[C@H](NC(=O)[C@@H](NC(=O)[C@H](CC(C)C)NC(=O)[C@H](CO)NC(=O)[C@@H](N)CCCCN)[C@@H](C)O)C(=O)N[C@@H](Cc1ccc(O)cc1)C(=O)N[C@@H](C)C(=O)N[C@@H](CCC(N)=O)C(=O)N[C@H](C(=O)N[C@@H](CCC(N)=O)C(=O)N[C@@H](CCCCN)C(=O)O)C(C)C` (H-KSLTIYAQVQK-OH): the dissociation constant (Kd) (protein: SAP, PDB entry 1d4t) is 0.65 µM (active).
As to `CC[C@H](C)[C@H](NC(=O)[C@H](Cc1ccccc1)NC(=O)[C@@H](NC(=O)[C@H](CO)NC(=O)[C@H](CO)NC(=O)[C@H](C)NC(=O)[C@@H](NC(=O)[C@@H](N)CCCNC(N)N)C(C)C)C(C)C)C(=O)N[C@H](C(=O)O)[C@@H](C)O` (H-[Orn(CH(NH2)2)]VASSVFIT-OH), where the note is “protein: Filamin-A, PDB entry 2w0p”, the dissociation constant (Kd) is 0.3 µM (active).
For the compound H-YAESGIQTDL-OH, for the setting “protein: Dynein light chain 1, cytoplasmic, PDB entry 4ds1”, the Kd was 17.9 µM (active).
In the case of H-GWNSFQSS-OH, the Kd (protein: GAE domain of ADP-ribosylation factor-binding protein GGA1(GGA1-GAE), PDB entry 2dwx) was 180 µM (active).
`N[C@@H](CC(=O)O)C(=O)N[C@@H](Cc1c[nH]c2ccccc12)C(=O)N[C@@H](CCC(=O)O)C(=O)N[C@@H](Cc1ccccc1)C(=O)O` (H-DWEF-OH): the Kd (protein: human protein 25? (MO25?), PDB entry 1upk) was 0.4 µM (active).
In the case of `C[C@H](N)C(=O)N[C@@H](Cc1c[nH]c2ccccc12)C(=O)N[C@@H](CC(N)=O)C(=O)N[C@@H](CO)C(=O)O` (H-AWNS-OH), the Kd (protein: mRNA-capping enzyme subunit alpha Pce1, PDB entry 4pz8) was 1.19 µM (active).
For the compound `CC(C)C[C@H](NC(=O)[C@H](CO)NC(=O)[C@H](CCCCN)NC(=O)[C@H](CCCCN)NC(=O)[C@H](CC(C)C)NC(=O)[C@H](CO[P+](O)(O)O)NC(=O)[C@H](CCCCN)NC(=O)[C@@H](NC(=O)[C@H](CCCN=C(N)N)NC(=O)[C@H](CO)NC(=O)[C@H](C)N)C(C)C)C(=O)N[C@@H](CCCN=C(N)N)C(=O)N[C@@H](CCC(N)=O)C(=O)N[C@@H](CO)C(=O)N[C@@H](Cc1ccccc1)C(=O)O`, the dissociation constant Kd (protein: Disks large homolog 4, Dlg GK, PDB entry 3wp0) was 10.2 µM (active).
`CSCC[C@H](NC(=O)[C@H](CCCN=C(N)N)NC(=O)[C@H](CCCN=C(N)N)NC(=O)[C@H](Cc1ccccc1)NC(=O)[C@H](CO[P+](O)(O)O)NC(=O)[C@H](CCC(N)=O)NC(=O)[C@H](CCCN=C(N)N)NC(=O)[C@H](CC(C)C)NC(=O)[C@H](CO)NC(=O)[C@H](CCCCN)NC(=O)[C@@H](N)CCCCN)C(=O)N[C@@H](C)C(=O)O`: the dissociation constant (Kd) (protein: Disks large homolog 4, Dlg GK, PDB entry 3wp1) is 14.1 µM (active).
In the case of H-AIIGLMVGGVV-OH, where the note is “protein: ponezumab Fab, PDB entry 3u0t”, the Kd is 0.0003 µM (active).
Consider `CC[C@H](C)[C@H](NC(=O)[C@@H](N)CC(=O)O)C(=O)N[C@@H](CC(=O)O)C(=O)N[C@H](C(=O)N[C@@H](CCSC)C(=O)NCC(=O)N[C@@H](CC(C)C)C(=O)O)C(C)C` (H-DIDVMGL-OH), for which the dissociation constant Kd (protein: Rhodopsin, PDB entry 4pxf) is 800 µM (active).
Turning to `CC(C)C[C@H](NC(=O)[C@@H](NC(=O)[C@@H]1CCCN1C(=O)[C@@H]1CCCN1C(=O)[C@@H]1CCCN1)[C@@H](C)O)C(=O)N1CCC[C@H]1C(=O)N[C@@H](CCCCN)C(=O)N1CCC[C@H]1C(=O)N[C@@H](C)C(=O)N[C@@H](C)C(=O)N1CCC[C@H]1C(=O)O` (H-PPPTLPKPAAP-OH), the dissociation constant Kd (protein: Nebulette, PDB entry 4f14) is 12.9 µM (active).
On to H-PPPLPP-OH, for which, for the setting “protein: WW domain of Formin-binding protein 11(FBP11), PDB entry 1ywi”, the Kd is 371 µM (active).
In the case of `CC(C)C[C@@H](C=O)NC(=O)[C@H](CC(C)C)NC(=O)[C@@H]1CCCN1C(=O)[C@H](CCCCN)NC(=O)[C@@H]1CCCN1C(=O)[C@H](C)NC(=O)[C@@H](NC(=O)[C@@H]1CCCN1C(=O)[C@H](CCCNC(N)N)NC(=O)[C@@H]1CCCN1C(=O)[C@@H]1CCCN1C(=O)[C@@H]1CCCN1)[C@@H](C)O` (H-PPP[Orn(CH(NH2)2)]PTAPKPLL-aldehyde), the Kd (protein: Mona/GadsSH3C, PDB entry 2w10) is 0.17 µM (active).
Consider `CC(C)C[C@H](NC(=O)[C@@H]1CCCN1C(=O)[C@H](CCCNC(N)N)NC(=O)[C@@H]1CCCN1C(=O)[C@@H]1CCCN1)C(=O)N1CCC[C@H]1C(=O)N[C@H](C(=O)N[C@@H](C)C(=O)N1CCC[C@H]1C(=O)NCC(=O)N[C@@H](CO)C(=O)N[C@@H](CO)C(=O)N[C@@H](CCCCN)C(=O)N[C@H](C(=O)O)[C@@H](C)O)C(C)C` (H-PP[Orn(CH(NH2)2)]PLPVAPGSSKT-OH), for which the dissociation constant Kd (protein: Fny(SH3 domain, 82 - 148), PDB entry 1azg) was 16 µM (active).
Consider `O=C(O)CNC(=O)[C@@H]1CCCN1C(=O)[C@@H]1CCCN1C(=O)CNC(=O)[C@@H]1CCCN1C(=O)[C@@H]1CCCN1C(=O)CNC(=O)[C@@H]1CCCN1C(=O)[C@@H]1CCCN1` (H-PPGPPGPPG-OH), for which the equilibrium dissociation constant (Kd) (protein: PROLYL 4-HYDROXYLASE SUBUNIT ALPHA-1, PDB entry 4bt9) is 144 µM (active).
With `O=C(O)[C@@H]1CCCN1C(=O)[C@@H]1CCCN1C(=O)[C@@H]1CCCN1C(=O)[C@@H]1CCCN1C(=O)[C@@H]1CCCN1C(=O)[C@@H]1CCCN1C(=O)[C@@H]1CCCN1C(=O)[C@@H]1CCCN1C(=O)[C@@H]1CCCN1` (H-PPPPPPPPP-OH), the dissociation constant (Kd) (protein: PROLYL 4-HYDROXYLASE SUBUNIT ALPHA-1, PDB entry 4btb) is 9.8 µM (active).
For the compound `COC(=O)c1cccc2[nH]ccc12`, the dissociation constant (Kd) (protein: DNA REPAIR AND RECOMBINATION PROTEIN RADA, PDB entry 4b35) is 1300 µM (active).
On to `CC1C(=O)OC2=C1C=COC2` (centres undefined), for which the equilibrium dissociation constant (Kd) (protein: Hydrolase, alpha/beta fold family protein, PDB entry 4jym) is 9.05 µM (active).
